Peg3 promoter: Peg3 promoter activity inhibition | HeLa PEG-Prom luciferase reporter, luminescence, overnight | inhibition, % at 20 µM | 1.7% of 360,000 active | AID 588405;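 active means inhibition of at least 50% at 20 µM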
LGR2 inh: Drosophila LGR2 receptor signaling inhibition; AID 720647; HEK293 LGR2, CRE-luciferase, bursicon-stimulated, 4 h; inhibition, % at 9.99 µM; 0.35% of 380,000 active;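 active means drop in luminescence signal, shown as inhibition above about 50% in the replicate tests, limit read from the data, passing the limit was not always enough; inconclusive means probably only some replicates passing the limit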;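 further: agonist challenge used bursicon conditioned medium at about half maximal strength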
CF NFkB inh: inhibitors of cystic fibrosis induced NF-kB. inhibition, % at 5 µM. KKLEB NF-kB-GFP reporter, PAF-induced, GFP fluorescence overnight. 0.86% of 360,000 active;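 active means at least 50% inhibition at 5 µM, scaled per plate between neutral and stimulator controls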;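 further: PAF is a Pseudomonas aeruginosa culture filtrate used as stimulus; plate controls were PAF-stimulated DMSO wells for no effect and unstimulated DMSO wells for full effect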
Mdm2 MdmX PPI: inhibitors of human Mdm2/MdmX interaction; SaOS-2 split-luciferase Mdm2/MdmX complementation, luminescence; O15151+Q00987; inhibition, % at 8 µM; 3% of 330,000 active;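 active means inhibition of at least 50% at 8 µM in the primary screen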
Target sequence (O15151 whole entry, looked up): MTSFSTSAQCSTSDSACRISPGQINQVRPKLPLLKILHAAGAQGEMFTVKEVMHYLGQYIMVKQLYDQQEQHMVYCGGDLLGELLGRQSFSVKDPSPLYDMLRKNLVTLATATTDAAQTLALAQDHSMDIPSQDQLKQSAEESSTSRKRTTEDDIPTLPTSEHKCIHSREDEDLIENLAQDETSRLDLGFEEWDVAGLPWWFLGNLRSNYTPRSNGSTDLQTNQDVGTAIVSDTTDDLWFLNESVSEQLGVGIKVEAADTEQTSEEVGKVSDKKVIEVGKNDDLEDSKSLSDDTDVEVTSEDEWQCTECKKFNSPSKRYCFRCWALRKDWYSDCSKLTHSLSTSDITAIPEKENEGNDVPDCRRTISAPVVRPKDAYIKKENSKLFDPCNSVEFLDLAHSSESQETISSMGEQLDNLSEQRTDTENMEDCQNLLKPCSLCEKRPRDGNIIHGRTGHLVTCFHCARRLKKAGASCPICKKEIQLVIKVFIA
Target sequence (Q00987 whole entry, looked up): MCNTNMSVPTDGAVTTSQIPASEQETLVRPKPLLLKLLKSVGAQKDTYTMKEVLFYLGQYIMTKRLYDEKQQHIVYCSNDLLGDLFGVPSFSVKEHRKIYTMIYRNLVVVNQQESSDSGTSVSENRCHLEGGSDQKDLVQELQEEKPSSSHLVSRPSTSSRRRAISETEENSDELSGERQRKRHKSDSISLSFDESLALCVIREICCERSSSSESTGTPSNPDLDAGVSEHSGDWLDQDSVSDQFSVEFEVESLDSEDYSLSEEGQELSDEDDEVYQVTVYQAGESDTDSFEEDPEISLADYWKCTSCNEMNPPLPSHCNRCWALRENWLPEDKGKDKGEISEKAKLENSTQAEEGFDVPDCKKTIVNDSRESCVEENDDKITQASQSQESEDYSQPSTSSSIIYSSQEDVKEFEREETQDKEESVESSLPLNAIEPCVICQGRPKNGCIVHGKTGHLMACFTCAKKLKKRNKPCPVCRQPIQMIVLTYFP
HSP90 refold inh: HSP90 refolding inhibition in rabbit reticulocyte lysate; luciferase refolding luminescence, 3 h; 0.91% of 290,000 active; inhibition, % at 5.6 µM;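 active means inhibition above the screen-wide mean plus 3 SD, computed separately per campaign, cut at about 16% in these data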;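 further: 0% = DMSO wells and 100% = 60 µM geldanamycin wells; inhibitors lower the luminescence because luciferase stays unfolded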
KKLEB cytotox: reduces viability of KKLEB cystic fibrosis airway cells; KKLEB CF airway cells viability, ATPlite luminescence, overnight; hits give low values; cells stimulated with P. aeruginosa culture filtrate; activity change (cytotoxicity), % at 5 µM; 0.36% of 360,000 active; AID 602141;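 active means corrected activity change at or below -50% at 5 µM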
HSP90 confirm: confirmation of HSP90 inhibitors; shares compounds with HSP90 refold inh; rabbit reticulocyte lysate, luciferase refolding luminescence, 3 h; inhibition, % at 5.9 µM; 64% of 2,300 active; in the data active means inhibition above about 18%;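 further: 0% = vehicle wells and 100% = reference inhibitor wells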
luciferase ctr: firefly luciferase inhibition, HSP90 counter-screen | inhibition, % at 5.9 µM | 48% of 2,300 active | shares compounds with HSP90 refold inh | purified native firefly luciferase, luminescence | AID 1847;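 active means inhibition above the mean inhibition of all tested sample wells plus 3 SD, cut at about 10% in these data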;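 further: 0% = DMSO with luciferase and 100% = wells lacking luciferase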
Active calls of the source: *; ? = inconclusive; / = no result shown. In the library only some 3.6% were active in any assay of this set; here they are far more common.

SMILES	Peg3 promoter	LGR2 inh	CF NFkB inh	Mdm2 MdmX PPI	HSP90 refold inh	KKLEB cytotox	HSP90 confirm	luciferase ctr
CN1CCN(C(=O)C[C@H]2C[C@H]3c4cc(NS(=O)(=O)c5ccc(F)cc5)ccc4O[C@H]3[C@H](CO)O2)CC1	/	-19.3	/	/	/	/	/	/
C/C(=C\c1ccccc1)C(=O)Nc1ccc(Cl)cn1	-315.8	-29.1	1.6	-201.7	17.8*	-10.2	25.4*	21.1*
COc1ccc([N+](=O)[O-])cc1NC(=O)CSCc1ccccc1C	10.7	10.6	17.4	-3.7	2.8	-9.3	/	/
Cc1[nH]c2ccccc2c1/C=N/Nc1nncn1N	-138.1	-94.1	-1.0	-10.2	78.3*	-1.1	-9.6	-37.0
COc1ccc(NC(=O)Nc2ccc3c(c2)C(=O)N([C@H](C)CO)C[C@H](C)[C@H](CN(C)S(=O)(=O)c2ccc(C)cc2)O3)cc1	/	-6.9	/	/	/	/	/	/
NC1=NS(=O)(=O)NC1c1cccc(Cl)c1 (configuration not stated)	5.5	-3.5	-7.1	0.9	22.4*	-0.8	-3.3	-5.9
CN1[C@H](C(=O)NC2CCCC2)[C@@H](CO)[C@@H]2Cn3c(ccc(-c4cccc(F)c4)c3=O)[C@@H]21	/	-6.6	/	/	/	/	/	/
O=C(c1ccco1)N1c2ccccc2Sc2ccccc21	31.2	/	10.2	40.8	2.3	-6.2	/	/
Cc1ccccc1CN(C)C[C@H]1OCc2cnnn2CCCC(=O)N([C@H](C)CO)C[C@H]1C	/	22.9	/	/	/	/	/	/
Cc1ccc(-c2onc3ccc(C4OCCO4)cc23)cc1	-149.6	-45.9	-3.0	-9.4	34.7*	-9.9	1.3	-19.7
Nc1nc2ccccc2n1C(=O)c1ccc(F)cc1	-39.6	30.8	-9.7	-128.0	39.8*	-10.0	53.8*	35.4*
CNC(=O)C[C@@H]1CC[C@H]2[C@@H](COc3ccc(NC(=O)c4cccs4)cc3C(=O)N2C)O1	/	-2.8	/	/	/	/	/	/
C[C@@H]1CCCCO[C@@H](CN(C)S(=O)(=O)c2cccs2)[C@@H](C)CN([C@H](C)CO)C(=O)c2cc(N(C)C)ccc2O1	/	-2.1	/	/	/	/	/	/
Cc1[nH]c(=S)[nH]c(=O)c1CCOc1ccccc1	5.6	/	-5.0	31.5	-0.3	-2.1	/	/
NC(=O)NC(=O)C(Nc1ccc(N2CCCCC2)cc1)c1ccccc1 (configuration not stated)	-55.6	-30.1	-7.6	0.2	23.4*	3.9	10.0	6.0
CC1=NN(c2nc(-c3ccc(C)cc3)cs2)C(=O)C1N=Nc1ccc2ccccc2c1 (configuration not stated)	-14.0	/	-1.8	27.4	0.3	-3.2	/	/
O=C(COc1ccc2ccccc2c1)Nc1nccs1	-98.3	72.5*	11.6	-32.4	23.2*	-22.0	54.2*	49.1*
Cc1cc(NO)nc(-c2ccc(Br)cc2)n1	-303.1	/	-13.7	-98.3	81.4*	4.2	79.3*	-16.9
O=C(C[C@H]1C=C[C@@H](NS(=O)(=O)c2ccccc2)[C@@H](CO)O1)N1CCC(Cc2ccccc2)CC1	/	6.1	/	/	/	/	/	/
Cc1ccc2c(c1)c1c(n2CC(O)Cn2ccnc2C)C(=O)CCC1 (configuration not stated)	10.2	/	-6.2	31.3	2.5	-16.0	/	/
CC(C)(C)NC(=O)NC(=O)COc1ccccc1C#N	-304.7	/	-11.6	-29.1	17.8*	0.9	11.6	7.2
COC(=O)c1ccc(NC(=O)C(=O)c2cccn2C)cc1	-93.9	?	4.5	-185.6	25.7*	-4.2	58.8*	42.2*
Cc1nn(-c2ccccc2)c(Cl)c1/C=N/Nc1ccc(Cl)c(C(=O)O)c1	-18.4	?	-3.5	-273.3	37.9*	6.1	83.7*	78.3*
COc1ccc2cc(-c3cc(C(=O)O)c4ccccc4n3)ccc2c1	30.4	/	-2.4	-150.7	28.2*	-54.1*	64.3*	37.8*
Cc1ccccc1-n1c(C)cc(/C=C(\C#N)C(=O)NCC2CCCO2)c1C (configuration not stated)	-181.0	-72.0	2.9	34.4	19.6*	-17.3	37.1*	25.1*
SMILES	Peg3 promoter	LGR2 inh	CF NFkB inh	Mdm2 MdmX PPI	HSP90 refold inh	KKLEB cytotox	HSP90 confirm	luciferase ctr
CC(=O)CSc1ccc(-c2nc3ccccc3[nH]2)cn1	-117.9	6.9	-4.3	-93.0	24.3*	-18.1	46.4*	1.9
CC(=O)NN1C(=O)c2ccc3c4c(ccc(c24)C1=O)C(=O)N(NC(C)=O)C3=O	-3.1	-1.0	37.0	38.6	44.7*	-4.7	29.6*	-1.8
O=C(Nc1ccc(F)cc1)Nc1ccc2c(c1)[C@H]1C[C@H](CC(=O)N3CCOCC3)O[C@H](CO)[C@H]1O2	/	20.9	/	/	/	/	/	/
COc1cc(C2C(C#N)=C(N)N(Nc3ccccc3)C3=C2C(=O)CC(C)(C)C3)ccc1OCc1ccccc1 (configuration not stated)	35.1	/	-13.8	9.4	2.3	-16.2	/	/
O=C(Nc1ccc2[nH]ccc2c1)c1ccc(F)cc1	-145.9	5.4	-18.0	-70.2	53.4*	-24.2	64.4*	45.8*
CCOc1ccc(NC(=O)c2cc(F)c(F)cc2Cl)cc1OCC	31.0	-14.7	-0.6	5.7	23.8*	6.1	3.7	-2.3
O=c1[nH]c(SCc2ccc(Cl)cc2)nc2ccccc12	-3.2	-7.4	-5.9	16.1	-0.8	-3.3	/	/
COc1ccc(C(=O)Nn2c(SCC(=O)NCC3CCCO3)nc3ccccc3c2=O)cc1 (configuration not stated)	13.3	/	5.4	41.8	62.7*	-5.6	77.8*	71.6*
C[C@@H]1CN([C@H](C)CO)C(=O)c2cc(/C=C/c3ccccc3)cnc2O[C@@H]1CN(C)C(=O)CN1CCOCC1	/	4.8	/	/	/	/	/	/
COc1ccc(N2CCN(C(=O)c3ccc(CS(=O)c4cccc(C)c4)o3)CC2)cc1 (configuration not stated)	27.6	19.5	2.9	27.2	-4.5	6.2	/	/
CC(=O)OCCCCON1C(=O)c2ccccc2C1=O	-4.2	/	-0.8	-18.1	7.1	-1.3	/	/
C[C@@H]1CCCCO[C@H](CN(C)C(=O)CCC(F)(F)F)[C@H](C)CN([C@@H](C)CO)C(=O)c2cc(NC(=O)NC3CCCCC3)ccc2O1	/	-16.3	/	/	/	/	/	/
Cc1cc(/C=N/NC(=O)c2cccc(F)c2)c(C)n1-c1ccccc1	-172.0	-70.7	-1.6	30.2	24.8*	-6.0	48.4*	46.6*
CN(C)C(=O)C[C@H]1C=C[C@@H](NC(=O)C2CC2)[C@@H](CO)O1	/	12.4	/	/	/	/	/	/
COc1ccccc1-c1ccc(C(=O)O)o1	-104.9	-22.8	6.5	3.1	46.3*	-0.6	53.9*	-13.6
C=CCOc1c(/C=N\NC(N)=O)cccc1OC	12.1	4.2	-4.9	11.5	3.2	6.1	/	/
C/C(=N\NC(=O)c1ccoc1C)c1ccccc1	-218.1	-63.0	9.9	-61.2	19.8*	-7.0	-2.5	-22.2
CCOc1cc(/C=C2/SC(=S)N(Cc3ccccc3)C2=O)ccc1O	-31.4	-23.3	-10.4	0.8	-1.6	3.9	/	/
COc1ccc(C(=O)Nc2ccc3c(c2)OC[C@@H](C)N(C(C)=O)C[C@@H](C)[C@@H](OC)CN(C)C3=O)cc1	/	-14.3	/	/	/	/	/	/
Cc1ccc(/C=C2/C(=O)c3ccc(C(=O)O)cc3C2=O)o1	4.0	5.7	-22.4	/	22.4*	11.9	46.2*	-32.4
Cc1nc(NC(=O)c2ccccc2)sc1-c1csc(Nc2ccc(F)cc2)n1	/	/	/	-11.1	44.2*	/	31.5*	-19.5
